Screening results: PubChem BioAssay, National Center for Advancing Translational Sciences (NCATS)
AmpC detergent = inhibitors of E. coli AmpC beta-lactamase with detergent. AID 485294. P00811. AmpC hydrolysis of nitrocefin, absorbance 480 nm, 0.01% Triton. 370,000 tested, 0.041% active. Potency, µM (series often up to 114 µM), for inactives: at the highest dose activity change, negative = inhibition, most hits filed as inhibitors;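 note: 0% = no-compound wells and -100% = no-enzyme wells; nearly all actives have a fitted effect of over 25% in size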
Target sequence (P00811 whole entry, looked up): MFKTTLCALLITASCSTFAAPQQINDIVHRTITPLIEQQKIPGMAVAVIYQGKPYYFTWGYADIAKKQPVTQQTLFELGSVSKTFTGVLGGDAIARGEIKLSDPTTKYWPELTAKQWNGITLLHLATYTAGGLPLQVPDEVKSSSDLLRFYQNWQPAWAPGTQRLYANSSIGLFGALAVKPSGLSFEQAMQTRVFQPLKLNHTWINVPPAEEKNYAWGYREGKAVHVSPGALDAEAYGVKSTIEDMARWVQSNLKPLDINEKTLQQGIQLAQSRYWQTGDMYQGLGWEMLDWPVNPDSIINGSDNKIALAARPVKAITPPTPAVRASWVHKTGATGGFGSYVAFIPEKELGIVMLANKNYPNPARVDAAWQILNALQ
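AmpC (5.3 nM in the dispensed reagent) in 20 mM phosphate pH 7.0 with 0.01% (detergent screen) or 0.0001% Triton X-100 was preincubated with compounds for 15 min at room temperature. Nitrocefin was then added from an 800 uM solution, and hydrolysis was followed at 480 nm.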
HCV inhibitor = blocks hepatitis C virus; Huh7.5.1 HCVcc-Cre infection, luciferase reporter, 44 h; 340,000 tested, 3.4% active; Potency, µM (highest dose often 41.8 µM), for the others: at the top dose activity change, negative = inhibition, most hits filed as inhibitors; AID 651820
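1,000 cells/well; 4 h culture; + compound; + HCVcc-Cre (~0.5 moi); 44 h; luciferase substrate, RT 15 min; read 15 sec.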
AmpC no deterg = inhibitors of E. coli AmpC beta-lactamase without detergent. AmpC nitrocefin hydrolysis, absorbance 480 nm, 0.0001% Triton. 330,000 tested, 0.52% active. P00811. Potency, µM (top dose mostly 57.1 µM), for inactives: top-dose activity change, negative = inhibition, most hits filed as inhibitors. AID 485341;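 note: plate controls were no compound for no effect and no enzyme for full effect; nearly all actives have a fitted effect of over 20% in size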
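20 mM phosphate pH 7.0 + 0.01% (detergent screen) or 0.0001% Triton X-100; 5.3 nM AmpC reagent; cpd preinc 15 min RT; nitrocefin (800 uM stock) to start; A480 q20 s × 4 min; Activity was normalised to no-enzyme and no-compound control wells.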
Pf growth 96h = P. falciparum growth inhibition at 96 hour, primary screen for plastid delayed-death inhibitors; 320,000 tested, 6.9% active; P. falciparum luciferase reporter growth, 96 h; Potency, µM (titrated, usually from 28.7 µM), for inactives: at the top dose activity change, negative = inhibition, most hits filed as inhibitors; AID 504834
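P. falciparum expressing integrated firefly luciferase, in erythrocytes at 2% hematocrit, 0.05% parasitemia, incubated with compounds 96 h at 37 C, 5% CO2. Growth inhibition read as loss of luminescence; two-generation exposure targets delayed-death apicoplast inhibitors.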
Pf growth 48h = P. falciparum growth inhibition at 48 hours (one generation); AID 504832; 310,000 tested, 5.9% active; P. falciparum luciferase growth in erythrocytes, 48 h; Potency, µM (series often up to 28.7 µM), for the others: at the highest dose activity change, negative = inhibition, actives largely listed as inhibitors
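Erythrocytes infected with P. falciparum carrying an integrated firefly luciferase reporter (2% hematocrit, 0.1% parasitemia final) were exposed to compounds in RPMI 1640 with 0.5% Albumax at 37 C, 5% CO2. Growth inhibition was scored as reduced luminescence.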
AMA1 RON2 block = AMA1-RON2 (P. falciparum) interaction inhibition; Potency, µM (titrated, usually from 58.2 µM), for inactives: at the top dose activity change, negative = inhibition, most hits filed as inhibitors; 360,000 tested, 0.2% active; AID 720542; AlphaScreen AMA1-biotinylated RON2 peptide binding;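 note: 0% = vehicle wells and -100% = peptide control; nearly all actives have a fitted effect of over 45% in size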
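AMA1 (3D7) with his tag at 25 nM final met compounds first, then biotinylated RON2 peptide at 25 nM; detection used donor plus acceptor beads, 10 µg/mL apiece, read by AlphaScreen after 30 min at room temperature.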
* hit, by the source's call; [ ] = remark or other dose. Compounds with a hit are over-represented: about 11% of the library has one in this group of screens. Calls come from the whole dose curve; as a rule, active = well fitted curve in the direction sought with a large enough effect; inconclusive = small, poorly fitted or top-dose-only effect, or another doubt; inactive = no such curve, though single readings can be large; an effect the other way counts as inactive or inconclusive. Unless noted, % is set by controls: 0 for no effect and ±100 for the full control effect; potency is the fitted concentration of half-maximal effect.

`O=C(/C=C/NNC(=O)c1ccc(Cl)cc1)c1ccccc1` gave AmpC detergent -9.7%, HCV inhibitor 8.91µM*, AmpC no deterg -50.3%, Pf growth 96h -20.3%, Pf growth 48h -30.4% and AMA1 RON2 block 71.3%.
`CC(C)Sc1nc(N)c2c3c(sc2n1)CN(C)CC3` gave AmpC detergent inconclusive, HCV inhibitor -21.9%, AmpC no deterg -19.2%, Pf growth 48h 1.04µM* and AMA1 RON2 block 2.0%.
`Cc1ccc(-c2nc3ccc(C)cn3c2CC(=O)N(C)C)cc1` gave HCV inhibitor -2.4%, Pf growth 96h -13.2%, Pf growth 48h 14.8% and AMA1 RON2 block -3.8%.
For COc1cnc(-c2ccccn2)nc1Oc1ccc(F)cc1F the results were AmpC detergent -17.1%, HCV inhibitor -13.4%, AmpC no deterg 2.2%, Pf growth 96h 10.4µM*, Pf growth 48h 10.4µM* and AMA1 RON2 block 10.7%.
Screening COc1cccc(CNC23CC4CC(CC(C4)C2)C3)c1OCc1ccccc1 returned AmpC detergent -1.2%, HCV inhibitor inconclusive, AmpC no deterg -14.8%[2.29 µM], Pf growth 96h -14.5%, Pf growth 48h 10.4µM* and AMA1 RON2 block -0.8%.
Screening Cc1ccc(NC(=O)COc2ccccc2)c(NC(=O)c2ccco2)c1 returned AmpC detergent -19.4%, HCV inhibitor -16.0%, AmpC no deterg -23.1%, Pf growth 96h -12.7%, Pf growth 48h -9.8% and AMA1 RON2 block inconclusive.
COc1ccc(-c2cn3nc(N4CCCC(C(=O)Nc5cc(C)ccc5C)C4)sc3n2)cc1 (stereo unspecified) was read as AmpC detergent -2.9%.
For CC(C)NC(=O)c1cnc(N2CCN(c3ccccn3)CC2)c2ccccc12 the results were AmpC detergent -2.2%, HCV inhibitor inconclusive, AmpC no deterg 45.6%, Pf growth 96h inconclusive, Pf growth 48h inconclusive and AMA1 RON2 block 13.9%.
`CC(C)CCNC(=O)c1cc(C(=O)c2cc(F)ccc2O)cn(CCC(C)C)c1=O` gave AmpC detergent -2.5%, HCV inhibitor inconclusive, AmpC no deterg -21.5%, Pf growth 96h inconclusive, Pf growth 48h 1.47µM* and AMA1 RON2 block 18.4%.
Screening CCOc1ccc(Oc2cc(NC(=O)c3ccco3)cc([N+](=O)[O-])c2)cc1 returned AmpC detergent -2.9%, HCV inhibitor inconclusive, AmpC no deterg -20.2%, Pf growth 96h 1.65µM*, Pf growth 48h 6.57µM* and AMA1 RON2 block -20.6%.
CCOC(=O)c1cc(-c2ccccc2)n(CC(=O)Nc2ccc(CC)cc2)c1C was read as AmpC detergent -6.5%.
Screening CCN(CC(=O)Nc1ccc(NC(C)=O)cc1)C(=O)/C=C/c1cn(-c2ccccc2)nc1-c1cccs1 returned AmpC detergent inconclusive, HCV inhibitor inconclusive, AmpC no deterg 25.1µM*, Pf growth 96h inconclusive, Pf growth 48h inconclusive and AMA1 RON2 block -3.5%.
CCOc1ccc(NC(=O)C(C)Sc2nnc(C)n2C)cc1 (stereo unspecified) was read as AmpC detergent inconclusive, HCV inhibitor 16.3%, AmpC no deterg 3.55µM*, Pf growth 96h 13.1µM*, Pf growth 48h 7.0% and AMA1 RON2 block -0.7%.
For COc1cc(CNCC(O)c2ccccc2)ccc1OCc1ccc(Cl)nc1 (stereo unspecified) the results were AmpC detergent 1.0%, HCV inhibitor inconclusive, AmpC no deterg 24.5%, Pf growth 96h 3.7µM* and AMA1 RON2 block -2.3%.
`COc1cccc(CNC(=O)N2CCC(CN3CCC(C)CC3)CC2)c1` gave AmpC detergent 8.5%.
`CN1CN(c2ccccc2)C2(CCN(CCCSc3ccccc3NC(=O)/C=C/c3ccccc3)CC2)C1=O` gave HCV inhibitor 35.5µM* and AMA1 RON2 block inconclusive.
For O=C(CN1CCCCCC1)NC(c1ccccc1)c1ccccc1 the results were AmpC detergent -2.2%, HCV inhibitor 29.3%, AmpC no deterg 16.0%, Pf growth 96h inconclusive, Pf growth 48h inconclusive and AMA1 RON2 block inconclusive.
CSc1ccc(NC(=O)N2CC=C(n3c(=O)[nH]c4ccccc43)CC2)cc1 was read as AmpC detergent -10.2%, HCV inhibitor 10µM*, AmpC no deterg 19.9%, Pf growth 96h inconclusive, Pf growth 48h inconclusive and AMA1 RON2 block 4.3%.
For CCC(C)NC(=O)CN1C(=O)c2cccnc2Oc2ccc(C)cc21 (stereo unspecified) the results were AmpC detergent 2.9%.
For COc1ccc(Oc2nc(-c3cccnc3)nc3ccccc23)cc1 the results were AmpC detergent 2.1%, HCV inhibitor inconclusive, AmpC no deterg 7.3%, Pf growth 96h inconclusive, Pf growth 48h inconclusive and AMA1 RON2 block -19.0%.
Screening O=S(=O)(c1ccc(Cl)cc1)N1CCC(N2CCOCC2)CC1 returned AmpC detergent -8.5%, HCV inhibitor -17.5%, AmpC no deterg -21.6%, Pf growth 96h inconclusive, Pf growth 48h -3.7% and AMA1 RON2 block -24.3%.
For CCN(CC)S(=O)(=O)c1cccc(C(=O)N/N=C/c2ccc(O)c(O)c2O)c1 the results were AmpC detergent -8.6%, HCV inhibitor 6.6%, AmpC no deterg 20µM*, Pf growth 96h -3.3%, Pf growth 48h -12.0% and AMA1 RON2 block -6.0%[11.6 µM].
Screening COc1ccc(OCC(=O)Nc2cc(NC(=O)c3ccco3)ccc2OC)cc1 returned AmpC detergent -2.2%, HCV inhibitor -16.7%, AmpC no deterg -6.2%, Pf growth 96h 8.28µM*, Pf growth 48h inconclusive and AMA1 RON2 block -6.4%.
For O=C(Cn1ccc2cc(S(=O)(=O)N3CCCCCC3)ccc21)NCCc1ccc(Cl)cc1 the results were AmpC detergent 19.3%.
O=C(/C=C/NCC(=O)c1ccccc1)c1ccc(Br)cc1 was read as AmpC detergent -0.2%, HCV inhibitor 7.5%, AmpC no deterg -35.0%, Pf growth 96h inconclusive, Pf growth 48h 21.4% and AMA1 RON2 block -2.9%.
`COc1ccc(S(=O)(=O)Nc2ccc(S(=O)(=O)N3CCCCC3)cc2)cc1C` gave AmpC detergent inconclusive, HCV inhibitor 35.5µM*, AmpC no deterg -34.2%, Pf growth 96h inconclusive, Pf growth 48h inconclusive and AMA1 RON2 block 4.2%.
